Laboratory results from paper PMC7862700, “An all-to-all approach to the identification of sequence-specific readers for epigenetic DNA modifications on cytosine”.

Experiments:
Test in all cases: DAPPL (digital affinity profiling via proximity ligation, sequencing); 10 mM Tris-HCl pH 7.5, 50 mM NaCl, 1 mM DTT, 4% glycerol, room temperature, 30 min; GST-TFs on glutathione beads, 16-mer random dsDNA library, 0.1% formaldehyde crosslink after washing; high values mean tight binding
Conditions in all cases: protein: recombinant; tags: N-terminal GST; dsDNA, one strand shown
FLI1 = molecular target: T1, FLI1 (Homo sapiens, UniProt Q01543 1-452)
T1 sequence: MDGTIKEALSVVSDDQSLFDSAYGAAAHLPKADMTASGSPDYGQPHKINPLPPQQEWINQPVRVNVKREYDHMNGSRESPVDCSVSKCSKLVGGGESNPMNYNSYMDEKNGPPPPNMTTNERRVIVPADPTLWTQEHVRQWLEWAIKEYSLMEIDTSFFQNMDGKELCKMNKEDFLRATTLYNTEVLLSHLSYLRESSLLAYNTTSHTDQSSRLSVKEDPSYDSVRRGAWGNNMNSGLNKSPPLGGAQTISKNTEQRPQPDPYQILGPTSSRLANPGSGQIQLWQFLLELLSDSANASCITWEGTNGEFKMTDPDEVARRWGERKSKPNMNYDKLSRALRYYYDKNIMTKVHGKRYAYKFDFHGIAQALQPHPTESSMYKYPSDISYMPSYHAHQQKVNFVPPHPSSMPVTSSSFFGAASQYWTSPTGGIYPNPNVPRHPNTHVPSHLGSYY
Method in brief: (§1)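 Human transcription factors were made in yeast as GST fusions, captured on glutathione beads and barcoded with DNA. With a tag-only sample included, the pool was incubated with 200 nmole of a random double-stranded 16-mer DNA library in Tris/NaCl/DTT/glycerol buffer at room temperature for 30 min, then crosslinked with 0.1% formaldehyde after washing, ligated by proximity, amplified and sequenced. For binding signal, each hexamer's read frequency for a factor is divided by its frequency for the tag-only sample.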

ELK1 = molecular target: T2, ELK1 (Homo sapiens, UniProt P19419 1-428)
T2 sequence: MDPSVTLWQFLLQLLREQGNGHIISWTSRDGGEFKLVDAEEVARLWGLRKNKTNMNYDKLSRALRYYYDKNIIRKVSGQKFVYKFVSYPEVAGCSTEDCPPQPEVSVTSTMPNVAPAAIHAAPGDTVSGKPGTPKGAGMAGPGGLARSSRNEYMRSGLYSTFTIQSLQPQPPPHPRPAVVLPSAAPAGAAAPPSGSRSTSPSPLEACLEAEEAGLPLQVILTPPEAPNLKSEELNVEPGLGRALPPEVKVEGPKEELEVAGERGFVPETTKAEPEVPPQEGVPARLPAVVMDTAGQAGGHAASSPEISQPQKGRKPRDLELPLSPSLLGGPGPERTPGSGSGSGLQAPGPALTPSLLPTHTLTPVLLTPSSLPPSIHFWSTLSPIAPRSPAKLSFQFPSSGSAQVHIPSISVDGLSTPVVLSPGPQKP
Method in brief: as §1

GABPA = molecular target: T3, GABPA (Homo sapiens, UniProt Q06546 1-454)
T3 sequence: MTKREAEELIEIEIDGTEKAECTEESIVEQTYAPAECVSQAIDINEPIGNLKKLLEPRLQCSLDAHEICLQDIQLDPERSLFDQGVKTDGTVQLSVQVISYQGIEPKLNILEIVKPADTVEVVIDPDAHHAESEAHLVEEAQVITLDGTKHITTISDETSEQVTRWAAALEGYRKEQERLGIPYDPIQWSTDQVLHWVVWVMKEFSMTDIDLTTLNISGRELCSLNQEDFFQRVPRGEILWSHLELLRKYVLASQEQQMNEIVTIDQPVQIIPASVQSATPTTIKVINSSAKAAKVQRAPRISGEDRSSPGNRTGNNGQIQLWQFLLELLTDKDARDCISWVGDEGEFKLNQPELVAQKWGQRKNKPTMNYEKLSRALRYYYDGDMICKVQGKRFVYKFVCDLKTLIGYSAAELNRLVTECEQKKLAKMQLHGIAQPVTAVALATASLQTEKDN
Method in brief: as §1

ERG = molecular target: T4, ERG (Homo sapiens, UniProt P11308 1-479)
T4 sequence: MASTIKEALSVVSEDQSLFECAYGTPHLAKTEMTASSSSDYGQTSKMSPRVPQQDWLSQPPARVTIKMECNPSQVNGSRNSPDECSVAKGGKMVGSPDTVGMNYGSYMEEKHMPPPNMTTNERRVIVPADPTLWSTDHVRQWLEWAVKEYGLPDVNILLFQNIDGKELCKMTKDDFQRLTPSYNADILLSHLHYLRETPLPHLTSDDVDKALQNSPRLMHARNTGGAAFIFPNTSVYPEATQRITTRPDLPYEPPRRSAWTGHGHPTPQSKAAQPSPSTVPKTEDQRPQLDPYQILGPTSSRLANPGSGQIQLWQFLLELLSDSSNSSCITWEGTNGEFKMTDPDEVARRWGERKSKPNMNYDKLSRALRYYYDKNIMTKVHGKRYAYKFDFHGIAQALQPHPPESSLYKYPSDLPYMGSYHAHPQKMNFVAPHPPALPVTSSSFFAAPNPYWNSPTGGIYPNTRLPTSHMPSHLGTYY
Method in brief: as §1

ELF1 = ELF1 (Homo sapiens, UniProt P32519 1-619)
Method in brief: as §1

EHF = molecular target: T5, EHF (Homo sapiens, UniProt Q9NZC4 1-300)
T5 sequence: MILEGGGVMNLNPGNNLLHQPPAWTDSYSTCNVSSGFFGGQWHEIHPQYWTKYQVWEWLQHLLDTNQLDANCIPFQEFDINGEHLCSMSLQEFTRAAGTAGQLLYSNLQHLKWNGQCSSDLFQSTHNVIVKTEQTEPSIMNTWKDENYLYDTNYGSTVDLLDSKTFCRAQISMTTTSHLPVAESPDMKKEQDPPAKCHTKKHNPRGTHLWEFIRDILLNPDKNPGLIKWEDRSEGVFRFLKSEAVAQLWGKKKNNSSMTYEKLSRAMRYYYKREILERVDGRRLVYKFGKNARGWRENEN
Method in brief: as §1

SPI1 = SPI1 (Homo sapiens, UniProt P17947 1-270)
Method in brief: as §1

SPIB = SPIB (Homo sapiens, UniProt Q01892 1-262)
Method in brief: as §1

ELK3 = molecular target: T6, ELK3 (Homo sapiens, UniProt P41970 1-407)
T6 sequence: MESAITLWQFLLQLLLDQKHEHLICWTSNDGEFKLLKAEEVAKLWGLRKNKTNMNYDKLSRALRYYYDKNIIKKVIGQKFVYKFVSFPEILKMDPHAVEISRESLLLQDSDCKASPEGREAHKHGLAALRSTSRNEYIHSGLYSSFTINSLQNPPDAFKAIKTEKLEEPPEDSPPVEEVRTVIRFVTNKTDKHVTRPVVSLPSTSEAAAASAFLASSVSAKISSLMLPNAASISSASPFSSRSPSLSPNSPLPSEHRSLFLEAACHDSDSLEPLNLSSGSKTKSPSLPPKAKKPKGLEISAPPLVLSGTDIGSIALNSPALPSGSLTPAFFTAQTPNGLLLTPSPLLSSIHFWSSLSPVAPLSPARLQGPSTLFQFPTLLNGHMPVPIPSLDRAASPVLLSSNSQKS
Method in brief: as §1

Chain of ELF1 (P32519 whole entry): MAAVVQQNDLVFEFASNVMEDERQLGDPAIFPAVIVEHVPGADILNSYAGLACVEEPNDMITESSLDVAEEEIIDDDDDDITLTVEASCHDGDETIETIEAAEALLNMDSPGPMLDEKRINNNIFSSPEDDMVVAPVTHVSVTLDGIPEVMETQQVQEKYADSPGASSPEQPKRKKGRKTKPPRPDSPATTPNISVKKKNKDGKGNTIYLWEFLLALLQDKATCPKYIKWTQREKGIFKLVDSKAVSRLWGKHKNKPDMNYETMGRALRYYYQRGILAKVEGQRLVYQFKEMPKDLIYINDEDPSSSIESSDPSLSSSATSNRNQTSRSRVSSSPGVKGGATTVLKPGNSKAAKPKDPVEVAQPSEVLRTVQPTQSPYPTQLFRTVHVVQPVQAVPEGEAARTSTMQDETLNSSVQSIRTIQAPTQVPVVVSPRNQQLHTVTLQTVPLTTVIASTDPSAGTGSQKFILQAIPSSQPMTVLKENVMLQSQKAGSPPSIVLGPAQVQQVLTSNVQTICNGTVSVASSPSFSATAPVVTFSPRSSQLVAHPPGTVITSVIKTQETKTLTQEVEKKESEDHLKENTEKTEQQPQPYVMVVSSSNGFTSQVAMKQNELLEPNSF
Chain of SPIB (Q01892 whole entry): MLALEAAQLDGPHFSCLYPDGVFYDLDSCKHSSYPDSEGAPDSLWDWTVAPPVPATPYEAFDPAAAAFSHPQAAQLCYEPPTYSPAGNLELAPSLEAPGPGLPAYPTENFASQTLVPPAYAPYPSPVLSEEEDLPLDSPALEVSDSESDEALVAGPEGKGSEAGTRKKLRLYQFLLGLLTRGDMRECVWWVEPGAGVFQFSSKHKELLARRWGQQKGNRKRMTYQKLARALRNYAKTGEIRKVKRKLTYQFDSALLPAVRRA

Sequence | binding signal (FLI1) | binding signal (ELK1) | binding signal (GABPA) | binding signal (ERG) | binding signal (ELF1) | binding signal (EHF) | binding signal (SPI1) | binding signal (SPIB) | binding signal (ELK3)
ATATTT | 1.6 fold enrichment (6-mer frequency, TF over GST control) | 1.54 fold enrichment (6-mer frequency, TF over GST control) | 1.55 fold enrichment (6-mer frequency, TF over GST control) | 1.53 fold enrichment (6-mer frequency, TF over GST control) | 1.55 fold enrichment (6-mer frequency, TF over GST control) | 1.56 fold enrichment (6-mer frequency, TF over GST control) | 1.43 fold enrichment (6-mer frequency, TF over GST control) | 1.51 fold enrichment (6-mer frequency, TF over GST control) | 1.47 fold enrichment (6-mer frequency, TF over GST control)
CATTCA | 1.17 fold enrichment (6-mer frequency, TF over GST control) | 1.14 fold enrichment (6-mer frequency, TF over GST control) | 1.1 fold enrichment (6-mer frequency, TF over GST control) | 1.17 fold enrichment (6-mer frequency, TF over GST control) | 1.13 fold enrichment (6-mer frequency, TF over GST control) | 1.05 fold enrichment (6-mer frequency, TF over GST control) | 1.07 fold enrichment (6-mer frequency, TF over GST control) | 1.12 fold enrichment (6-mer frequency, TF over GST control) | 1.16 fold enrichment (6-mer frequency, TF over GST control)
CCTCTC | 1.51 fold enrichment (6-mer frequency, TF over GST control) | 1.39 fold enrichment (6-mer frequency, TF over GST control) | 1.37 fold enrichment (6-mer frequency, TF over GST control) | 1.37 fold enrichment (6-mer frequency, TF over GST control) | 1.43 fold enrichment (6-mer frequency, TF over GST control) | 1.34 fold enrichment (6-mer frequency, TF over GST control) | 1.39 fold enrichment (6-mer frequency, TF over GST control) | 1.44 fold enrichment (6-mer frequency, TF over GST control) | 1.44 fold enrichment (6-mer frequency, TF over GST control)
TGCATT | 1.34 fold enrichment (6-mer frequency, TF over GST control) | 1.34 fold enrichment (6-mer frequency, TF over GST control) | 1.37 fold enrichment (6-mer frequency, TF over GST control) | 1.24 fold enrichment (6-mer frequency, TF over GST control) | 1.33 fold enrichment (6-mer frequency, TF over GST control) | 1.3 fold enrichment (6-mer frequency, TF over GST control) | 1.31 fold enrichment (6-mer frequency, TF over GST control) | 1.34 fold enrichment (6-mer frequency, TF over GST control) | 1.35 fold enrichment (6-mer frequency, TF over GST control)
TTCACC | 1.35 fold enrichment (6-mer frequency, TF over GST control) | 1.39 fold enrichment (6-mer frequency, TF over GST control) | 1.34 fold enrichment (6-mer frequency, TF over GST control) | 1.38 fold enrichment (6-mer frequency, TF over GST control) | 1.39 fold enrichment (6-mer frequency, TF over GST control) | 1.19 fold enrichment (6-mer frequency, TF over GST control) | 1.4 fold enrichment (6-mer frequency, TF over GST control) | 1.28 fold enrichment (6-mer frequency, TF over GST control) | 1.32 fold enrichment (6-mer frequency, TF over GST control)
CTTGAC | 1.17 fold enrichment (6-mer frequency, TF over GST control) | 1.3 fold enrichment (6-mer frequency, TF over GST control) | 1.3 fold enrichment (6-mer frequency, TF over GST control) | 1.2 fold enrichment (6-mer frequency, TF over GST control) | 1.2 fold enrichment (6-mer frequency, TF over GST control) | 1.14 fold enrichment (6-mer frequency, TF over GST control) | 1.18 fold enrichment (6-mer frequency, TF over GST control) | 1.19 fold enrichment (6-mer frequency, TF over GST control) | 1.23 fold enrichment (6-mer frequency, TF over GST control)
CTAGTA | 1.08 fold enrichment (6-mer frequency, TF over GST control) | 1.03 fold enrichment (6-mer frequency, TF over GST control) | 1.08 fold enrichment (6-mer frequency, TF over GST control) | 1.06 fold enrichment (6-mer frequency, TF over GST control) | 1.15 fold enrichment (6-mer frequency, TF over GST control) | 1.08 fold enrichment (6-mer frequency, TF over GST control) | 1.13 fold enrichment (6-mer frequency, TF over GST control) | 1.1 fold enrichment (6-mer frequency, TF over GST control) | 1.17 fold enrichment (6-mer frequency, TF over GST control)
